Source: the OligoGym collection
Also: reference of the scale not given here.

The sequences below were run against MYO1F (assay: pooled miR-30 sensor sort-seq; sequence = guide strand). Conditions: shRNA.
In the case of TAGTGTGTCGCTGAAGGTGAGG, the sensor-assay potency score (higher = more potent) was -0.748.
TTCTTCACTTTCTCTCGCCCAA gave a sensor-assay potency score (higher = more potent) of -0.544.
With AAAGTCGCTTCTGTCGTCCGTG the sensor-assay potency score (higher = more potent) was -0.528.
Sequence TTCCGGTACATGTTGTCCGTGA has a sensor-assay potency score (higher = more potent) of 0.0719.
Sequence TCATTTTGCATGACCACGCGGG has a sensor-assay potency score (higher = more potent) of -0.396.
Sequence TTCTTGACAAAGACCTTGGTGC has a sensor-assay potency score (higher = more potent) of 0.169.
Work on TAGCACTCAGAGTCTCACCAAA yielded a sensor-assay potency score (higher = more potent) of -0.917.
Sequence TTGGCTGCCACTGTCTTCCCAG has a sensor-assay potency score (higher = more potent) of -0.239.
TTGTTGTTGCGCACAGTCTTGG was tested, and the sensor-assay potency score (higher = more potent) was -0.625.

The sequences below were run against MYRIP in the same assay as above. Conditions: shRNA.
For TGACACATAACACAGCATCAGC, the sensor-assay potency score (higher = more potent) was -1.31.
In the case of TTATCTCTTATAAACACTCTAA, the sensor-assay potency score (higher = more potent) was -0.392.
For TTAAATAATAATTCCCACCTTC, the sensor-assay potency score (higher = more potent) was 0.152.
With TTTAATAGTAAATTAAATCTTT the sensor-assay potency score (higher = more potent) was -0.26.
Work on TTTTCGTATAATCTTCTGCAGG yielded a sensor-assay potency score (higher = more potent) of -1.35.
With TTTTGCTCTTCTGTTTTCGTAT the sensor-assay potency score (higher = more potent) was -0.368.
ATCTTCTGCAGGATTGTCGTGG gave a sensor-assay potency score (higher = more potent) of -0.78.
With TTTTGCTTTGAATCACACCAAC the sensor-assay potency score (higher = more potent) was -1.21.
Sequence TAACACAACAATAGTTGCTTTT has a sensor-assay potency score (higher = more potent) of -1.01.
In the case of ATTGCTAACTCGTACAGCCTGT, the sensor-assay potency score (higher = more potent) was -0.149.

What follows are sequences tested against MYST1 in the same assay as above. Conditions: shRNA.
TACTTGAGGCAGTACTCGCAGA was tested, and the sensor-assay potency score (higher = more potent) was -0.834.
Sequence TTTGAGGTGCTCCTCCACCAGC has a sensor-assay potency score (higher = more potent) of -1.45.
With TTTGCCATCAACTTCGTGCACG the sensor-assay potency score (higher = more potent) was -0.42.
For TTGGTTGCGAGTGATCTTGCGC, the sensor-assay potency score (higher = more potent) was -0.436.
In the case of TTGACTTGCTTGTGCTTGGGGG, the sensor-assay potency score (higher = more potent) was 0.169.
With TACTTGACCATATTGAGGGATT the sensor-assay potency score (higher = more potent) was -1.22.
For TTGCGGTAGATCTCTTTCCCGG, the sensor-assay potency score (higher = more potent) was -0.991.
Sequence TTGATGGACAGTGTGCCCCGGA has a sensor-assay potency score (higher = more potent) of -0.00673.
Sequence TATTTCATGTACTTGAGGCAGT has a sensor-assay potency score (higher = more potent) of 0.803.
TTGTCCACATACTTCACCTTGG was tested, and the sensor-assay potency score (higher = more potent) was -0.263.
Work on TACTTCTCTGAGTTCTTCTGTA yielded a sensor-assay potency score (higher = more potent) of 0.544.
TACAGCATCCTTCACTGTCTTG showed a sensor-assay potency score (higher = more potent) of -0.889.

Each sequence was assayed against MYST4 in the same assay as above. Conditions: shRNA.
Work on TTACTGTTAGCACAACACTTGT yielded a sensor-assay potency score (higher = more potent) of -0.946.
In the case of TATACAATAACTGAAATGCTAA, the sensor-assay potency score (higher = more potent) was -0.972.
With TTACAGACAACAATCGTTGCTT the sensor-assay potency score (higher = more potent) was 0.972.
In the case of TTCAGTAACGACATCCTTGTTT, the sensor-assay potency score (higher = more potent) was -0.1.
For TTGGCTTTTAGCACCATCTGGA, the sensor-assay potency score (higher = more potent) was 0.342.
In the case of TTTGATGAGATCATCTTCTGGT, the sensor-assay potency score (higher = more potent) was 1.05.
With TTTGAGAACTGAGCCATCCTGA the sensor-assay potency score (higher = more potent) was 0.202.
TTATTTTCTGTATAGCTTCAAG was tested, and the sensor-assay potency score (higher = more potent) was -0.855.
Sequence TTGAGTCTCGGCACAATCCTGA has a sensor-assay potency score (higher = more potent) of 0.672.
